Sampled rows, rich in hits. Any-hit rate of the full collection: about 19%.
DT40 TDP1 no CPT – qHTS for Inhibitors of human tyrosyl-DNA phosphodiesterase 1 (TDP1): qHTS in cells in absence of CPT; DT40 Tdp1-/- hTDP1 cells, no CPT, ATP luminescence, 48 h; Potency, µM (top dose mostly 46.2 µM), without a hit: top-dose activity change, negative = growth inhibition, actives largely listed as inhibitors; 420,000 compounds, 15% hits; AID 686978, 2013; further: potency means the concentration at half of the fitted maximal effect; nearly all actives have a fitted effect of over 55% in size
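Seeded 400 DT40-hTDP1 cells/well (vehicle DMSO, no 20 nM CPT); pinned compounds; ≥48 hr at 37 °C; CellTiter-Glo luminescence as viability measure.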
HT1080NT lethal – kills 2HG-producing HT-1080-NT fibrosarcoma cells. Potency, µM (doses to about 46.1 µM), inactives show at the top dose activity, negative = less viability, actives largely listed as cytotoxic. AID 686970. 360,000 compounds, 1.6% hits. HT-1080-NT fibrosarcoma viability, CellTiter-Glo ATP luminescence, 48 h;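 further: NT is the 2HG producing partner of a matched IDH1 knockdown line; potency means the concentration at half of the fitted maximal effect; 0% = DMSO-treated cells and -100% = media-only wells without cells; nearly all actives have a fitted effect of over 55% in size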
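Viability by CellTiter-Glo luminescence after 48 h compound exposure at 37C of HT-1080-NT cells (750/well, RPMI, 5% FBS). % activity scaled between DMSO wells and medium-only wells, then curve-fitted and categorized by curve class.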
DT40 TDP1 CPT – DT40-hTDP1 cell growth loss with CPT; chicken DT40 Tdp1-/-;hTDP1 cells + 20 nM CPT, ATP luminescence, 48 h; AID 686979; Potency, µM (series often up to 46.2 µM), for the others: at the top dose activity change, negative = growth inhibition, most hits filed as inhibitors; 420,000 compounds, 12% hits; further: potency means the concentration at half of the fitted maximal effect; nearly all actives have a fitted effect of over 55% in size
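Cell growth measured by CellTiter-Glo luminescence after a minimum 48 h, 37 C compound exposure with 20 nM CPT in Tdp1-knockout DT40 cells stably expressing hTDP1, seeded 400/well; qHTS titration format.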
HT1080 IDH1KD tx – kills HT-1080 cells with IDH1 knockdown | 360,000 compounds, 2% hits | Potency, µM (highest dose often 46.1 µM), for inactives: top-dose activity, negative = toxicity, hits mostly cytotoxic | HT-1080 IDH1 knockdown viability, ATP luminescence, 48 h;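 further: potency means the concentration at half of the fitted maximal effect; 0% = DMSO wells and -100% = cell-free medium wells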
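Viability of IDH1-knockdown HT-1080 fibrosarcoma cells was assessed by CellTiter-Glo after 48 h at 37 °C with titrated compound; concentration-effect curves were classified by fit quality and response size.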
IL1B secr inh – inflammasome signaling inhibition, IL-1 beta readout | THP-1 LPS/ATP IL-1B secretion, AlphaLISA, 16 h; active compounds read low | AID 743279 | 360,000 compounds, 4.7% hits | activity change, % at 57.5 µM; in the data active means activity change below about -50%; inconclusive means mostly about -30% to -49%
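Secreted IL-1B measured by AlphaLISA bead assay after 16 h compound exposure of THP-1 cells; compounds (final up to 57.5 uM) added 1 h before LPS (250 ng/mL) and ATP (1.25 mM) stimulation; lower signal means less secretion.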
* = called active by the depositor; ! = a repeat was not active; [ ] = dose if it differs, or a comment. Unless noted, the call rests on the fitted dose curve; in most records, active means well fitted curve in the direction sought with a large enough effect; inconclusive means small, poorly fitted or top-dose-only effect, or another doubt; inactive means no such curve, though single readings can be large; an effect the other way counts as inactive or inconclusive. Unless noted, on the % scale 0 is the no-effect control and ±100 the full control effect.

CC1(C(=O)Nc2cccc(NS(C)(=O)=O)c2)Cc2c(-c3ccc(C(N)=O)cc3)ccnc2O1 (stereo not given) was read as DT40 TDP1 no CPT -5%, HT1080NT lethal 7%, DT40 TDP1 CPT -16%, HT1080 IDH1KD tx 13% and IL1B secr inh 19.
COc1ccc(C(N)c2csc(Nc3ccc(C(=O)NCCCO)cn3)n2)cc1 (stereo not given) was read as DT40 TDP1 no CPT inconclusive, HT1080NT lethal -8%, DT40 TDP1 CPT inconclusive, HT1080 IDH1KD tx 0% and IL1B secr inh -15.
O=C(Nc1cccc(Br)c1)Nc1nc2c(s1)CCCCCC2 was read as DT40 TDP1 no CPT 8.2µM* and DT40 TDP1 CPT 7.3µM*.
`CCN1C(=O)[C@@H]2[C@@H](c3ccc(-c4ccc(F)cc4)c(OC)c3)N3CCC[C@@]3(C(=O)OC)[C@@H]2C1=O` gave DT40 TDP1 no CPT inconclusive, HT1080NT lethal -7%, DT40 TDP1 CPT 23µM*, HT1080 IDH1KD tx 2% and IL1B secr inh -7.
COc1ccc(NC(=O)CC(c2ccc(F)cc2)c2ccc(OC)cc2)cc1 (stereo not given) was read as DT40 TDP1 no CPT 15µM*, HT1080NT lethal 5%, DT40 TDP1 CPT inconclusive, HT1080 IDH1KD tx 0% and IL1B secr inh -14.
Screening Cn1nc(C(F)(F)F)cc1C(=O)NC1CCCCCC1 returned DT40 TDP1 no CPT -6%, HT1080NT lethal 23%, DT40 TDP1 CPT 3%, HT1080 IDH1KD tx 13% and IL1B secr inh -2.
COc1ccc(-c2nc3ncccc3o2)cc1NC(=O)c1cccs1 was read as DT40 TDP1 no CPT 15µM*, HT1080NT lethal 6%, DT40 TDP1 CPT -20%, HT1080 IDH1KD tx 12% and IL1B secr inh -6.
OCC1(CCOc2ccccc2)CCN(Cc2ccccc2C(F)(F)F)CC1 was read as DT40 TDP1 no CPT -27%, HT1080NT lethal inconclusive, DT40 TDP1 CPT -12%, HT1080 IDH1KD tx -25% and IL1B secr inh -55*.
For CN(Cc1ccccc1)S(=O)(=O)c1ccc(C(=O)Nc2nnc(C3CC3)o2)cc1 the results were DT40 TDP1 no CPT 21µM*, HT1080NT lethal -26%, DT40 TDP1 CPT 15µM*, HT1080 IDH1KD tx inconclusive and IL1B secr inh 20.
C=CCn1c(SCc2c(C)noc2C)nc2ccccc2c1=O was read as DT40 TDP1 no CPT 0.79µM*, HT1080NT lethal 0.56µM*, DT40 TDP1 CPT 0.56µM*, HT1080 IDH1KD tx 0.32µM* and IL1B secr inh 40.
For CCc1nc2c(OCc3ccc(C(=O)N(C)C)cc3)cccn2c1N(C)C(=O)c1ccc(C)cc1 the results were DT40 TDP1 no CPT -23%, HT1080NT lethal -5%, DT40 TDP1 CPT 1%, HT1080 IDH1KD tx 4% and IL1B secr inh 18.
Screening COc1ccc(OC)c(C2C3=C(CCCC3=O)Nc3nnnn32)c1 (stereo not given) returned DT40 TDP1 no CPT -15%, HT1080NT lethal 5%, DT40 TDP1 CPT -10%, HT1080 IDH1KD tx 7% and IL1B secr inh 12.
`CC1(C)Cc2c(sc3nc(SCC(=O)NCc4ccco4)n(-c4ccccc4)c(=O)c23)CS1` gave DT40 TDP1 no CPT -21%, HT1080NT lethal 10%, DT40 TDP1 CPT 3%, HT1080 IDH1KD tx 1% and IL1B secr inh 9.
`COc1ccc(C(=O)OCC(=O)NCc2ccc3c(c2)OCO3)cc1S(=O)(=O)N1CCOCC1` gave DT40 TDP1 no CPT -10%, HT1080NT lethal 13%, DT40 TDP1 CPT -17%, HT1080 IDH1KD tx 5% and IL1B secr inh -2.
O=C(OCc1ccc([N+](=O)[O-])cc1)c1cc([N+](=O)[O-])ccc1N1CCOCC1 was read as DT40 TDP1 no CPT 23µM*, HT1080NT lethal inconclusive, DT40 TDP1 CPT 16µM*, HT1080 IDH1KD tx inconclusive and IL1B secr inh -12.
Screening Cc1ccc(CC(=O)Nc2ccccc2N2CCOCC2)cc1C returned DT40 TDP1 no CPT inconclusive, HT1080NT lethal -9%, DT40 TDP1 CPT 16µM*, HT1080 IDH1KD tx -8% and IL1B secr inh -2.
CC[N+](CC)(CC)CC(=O)Nc1ccc(SC(F)F)cc1 was read as DT40 TDP1 no CPT -19%, HT1080NT lethal 2%, DT40 TDP1 CPT inconclusive, HT1080 IDH1KD tx inconclusive and IL1B secr inh -96*.
CCN1CCN(C(=O)CNC(=O)c2nn(-c3ccc(OC)cc3)c(=O)c3ccccc23)CC1 was read as DT40 TDP1 no CPT 4%, HT1080NT lethal 3%, DT40 TDP1 CPT 3%, HT1080 IDH1KD tx -16% and IL1B secr inh 4.
For CCC(C)(C)n1nnnc1CN(Cc1cccs1)Cc1cc2cc(OC)ccc2[nH]c1=O the results were DT40 TDP1 no CPT inconclusive, HT1080NT lethal 0%, DT40 TDP1 CPT inconclusive, HT1080 IDH1KD tx 0% and IL1B secr inh -9.
Screening CC1(C(=O)O)CCN1C(=O)c1cccnc1Oc1ccccc1 (stereo not given) returned DT40 TDP1 no CPT 1%, HT1080NT lethal 23%, DT40 TDP1 CPT -24%, HT1080 IDH1KD tx 9% and IL1B secr inh 11.
COC(=O)[C@H](C)NC(=O)Nc1ccc(Oc2ccccc2)cc1 was read as DT40 TDP1 no CPT 6.3µM*, HT1080NT lethal 0%, DT40 TDP1 CPT inconclusive, HT1080 IDH1KD tx -25% and IL1B secr inh 10.
`CCOC(=O)c1cc2c(=O)n3ccccc3nc2n(Cc2ccco2)c1=NC(=O)c1cccc(Br)c1` gave DT40 TDP1 no CPT inconclusive and DT40 TDP1 CPT 16µM*.
`Cc1ccc(OC2CCN(C(=O)[C@H]3O[C@@H](n4ccc(N)nc4=O)[C@H](O)[C@@H]3O)CC2)cc1` gave DT40 TDP1 no CPT -4%, HT1080NT lethal 28%, DT40 TDP1 CPT 0%, HT1080 IDH1KD tx 9% and IL1B secr inh 14.
CCOc1ccc(NC(=O)c2oc3ccccc3c2NC(=O)C2CCCCC2)cc1 was read as DT40 TDP1 no CPT inconclusive and DT40 TDP1 CPT -16%.
O=C(CN1CCN(S(=O)(=O)N2CCOCC2)CC1)Nc1cc(Cl)ccc1Cl was read as DT40 TDP1 no CPT inconclusive, HT1080NT lethal -5%, DT40 TDP1 CPT -22%, HT1080 IDH1KD tx -2% and IL1B secr inh 4.
For O=C(Nc1cccc(Cl)c1)c1ccc(NCCCN2CCOCC2)c([N+](=O)[O-])c1 the results were DT40 TDP1 no CPT 29µM*, HT1080NT lethal inconclusive, DT40 TDP1 CPT inconclusive, HT1080 IDH1KD tx inconclusive and IL1B secr inh -51*.
Cc1cccc2sc(NNC(=O)c3cc(-c4cccs4)nc4ccccc34)nc12 was read as DT40 TDP1 no CPT 4.1µM*, HT1080NT lethal inconclusive, DT40 TDP1 CPT 4.1µM*, HT1080 IDH1KD tx 21µM* and IL1B secr inh 137.
For COc1cccc(NC(=O)C2(C)CCN2C(=O)Cc2ccc(-c3ccccc3)cc2)c1 (stereo not given) the results were DT40 TDP1 no CPT 15µM*, HT1080NT lethal inconclusive, DT40 TDP1 CPT inconclusive, HT1080 IDH1KD tx inconclusive and IL1B secr inh -13.
`CC1=CC(C)(C)n2c(O)c(N=NC(N)=S)c3cc(C)cc1c32` gave DT40 TDP1 no CPT -8%, HT1080NT lethal -2%, DT40 TDP1 CPT 5%, HT1080 IDH1KD tx 2% and IL1B secr inh -7.

Screening results (PubChem)
